Mtb FBA inh – inhibits M. tuberculosis FBA enzyme | purified M. tuberculosis FBA, fluorescence read-out | 2.3% of 360,000 active | inhibition, % at 1 µM | AID 588726 | P9WQA3; in the data active = inhibition above about 27%
Target sequence (P9WQA3 whole entry, looked up): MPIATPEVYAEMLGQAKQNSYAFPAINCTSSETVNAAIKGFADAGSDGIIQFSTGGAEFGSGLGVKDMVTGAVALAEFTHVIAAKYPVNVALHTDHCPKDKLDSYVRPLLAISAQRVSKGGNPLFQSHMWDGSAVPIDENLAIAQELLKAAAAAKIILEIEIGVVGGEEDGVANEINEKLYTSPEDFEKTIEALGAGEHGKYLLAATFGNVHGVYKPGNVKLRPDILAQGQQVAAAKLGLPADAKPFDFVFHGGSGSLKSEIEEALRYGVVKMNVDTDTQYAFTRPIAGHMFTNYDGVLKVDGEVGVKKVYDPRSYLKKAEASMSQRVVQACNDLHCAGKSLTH
Vc quorum ag – induces V. cholerae light production without autoinducers | activation, % at 18.7 µM | V. cholerae BH1578 lux reporter, luminescence, 6 h | 0.16% of 350,000 active; in the data active = activation mostly above about 9.7%, no sharp cut-off
GDH-TPI counter – GDH-TPI coupled enzyme inhibition counter-screen | AID 588335 | GDH-TPI coupled enzyme counterscreen, NADH absorbance | inhibition, % at 4.8 µM | 1.2% of 360,000 active; in the data active = inhibition above about 30%
PrPC TRFRET – inhibitors of human cell surface prion protein PrPC. TR-FRET read-out. inhibition, % at 13.8 µM. 0.43% of 370,000 active. AID 720596; in the data active = inhibition above about 24%
SARS 3CLpro inh – SARS-CoV 3CLpro protease inhibition | P0C6X7 | recombinant SARS-CoV 3CLpro, quenched FRET peptide cleavage | inhibition, % at 6 µM | 0.14% of 290,000 active | AID 1706; in the data active = inhibition above about 12%
A number is an active result; . = inactive; / = not tested or not shown; + = active, no number. Shown are actives, neighbours in structure and some others; about 3.9% of the full set was active somewhere.

SMILES | Mtb FBA inh | Vc quorum ag | GDH-TPI counter | PrPC TRFRET | SARS 3CLpro inh
Cn1c(=O)cc(OCC(=O)N2CCC(N3CCCCC3)CC2)c2ccccc21 | . | . | . | . | .
O=C(CSc1nnc(-c2ccc(O)cc2)o1)NNC(=O)c1ccncc1 | . | . | . | . | .
CNc1cnc(-c2cccc(C(=O)N3CCOCC3)c2)cn1 | 134.8 | . | . | . | /
COc1ccc(NC(=O)C2CCN(S(=O)(=O)c3cccnc3)CC2)cc1Cl | . | . | . | . | .
CCCOc1ccccc1C1C(C(=O)OC)=CN(C(C)C)C=C1C(=O)OC | 165 | . | . | . | .
C[C@@H]1CCCCO[C@H](CN(C)S(=O)(=O)c2ccccc2)[C@@H](C)CN([C@H](C)CO)C(=O)c2cc(NC(=O)Cc3ccccc3)ccc2O1 | . | . | . | . | /
Cc1ccc(S(=O)(=O)/N=C/c2ccc(N(C)C)cc2)cc1 | . | . | 35 | . | .
CCOc1ccc(CCN2C(=O)C(=O)N([C@@H](Cc3ccccc3)CN3CCC[C@H]3CN3C(=O)C(=O)NC[C@@H]3Cc3ccccc3)C[C@@H]2CC(C)C)cc1 | / | / | / | . | /
Cc1nnc(NC(=O)c2oc3c(ccc4ccccc43)c2C)s1 | . | . | 32.2 | . | .
CC(=O)Nc1ccc(N=C(C2=C(O)c3ccccc3C2=O)c2ccccc2)cc1 | . | . | . | . | .
Cc1cc(C)cc(NS(=O)(=O)c2c(C)[nH]c(=O)[nH]c2=O)c1 | . | . | . | . | .
C[C@H](NC(N)=O)C(=O)Nc1ccc2c(c1)OCO2 | . | . | . | . | .
O=C(CN1C(=O)C(=O)N(Cc2ccccc2)C1=O)Nc1ccc(F)c(Cl)c1 | . | . | . | . | .
COc1ccc(-n2ccc(=O)c(C(=O)Nc3ccc(S(=O)(=O)Nc4nccs4)cc3)n2)cc1 | . | . | 40 | . | .
COc1ccc(CNC(=O)c2ccc(=O)oc2)cc1OC | . | . | 60 | . | .
COc1ccc(-c2cc(=O)[nH]c(=S)[nH]2)cc1 | . | . | . | . | .
O=c1cc(-c2ccc(O)cc2)oc2c(O)c(O)c(O)c(O)c12 | . | . | 37.2 | . | .
Cc1cccc(-n2ccnc2CN2CCC(CO)(Cc3ccccc3)CC2)c1 | . | . | . | . | .
O=C(N/N=C/c1cccs1)c1ccc(NC(=O)c2ccccc2Cl)cc1 | . | . | 32.6 | . | .
CC(C)=C(NC(=O)c1ccccc1)C(=O)NC(Cc1ccccc1)C(=O)O (stereo not drawn) | . | 15.4 | . | . | .
CC(=O)OC[C@H]1O[C@@H](Oc2cc(O)cc3oc(-c4ccc(O)cc4)cc(=O)c23)[C@H](O[C@@H]2O[C@@H](C)[C@H](O)[C@@H](O)[C@H]2O)[C@@H](O)[C@@H]1O | . | . | 32.8 | . | /
O=C(/C=C/c1ccccc1)Nc1ccc(NC(=O)c2cccs2)cc1 | . | . | 34.7 | . | .
CCOC(=O)C1CCN(C(=O)c2cc3c(=O)n4ccccc4nc3s2)CC1 | 159.2 | . | . | . | .
COc1cc(C(=O)N2CCN(C(=O)c3cc(-c4ccccc4)n[nH]3)CC2)cc(OC)c1OC | . | . | . | . | .
COc1cc(/C=N/NC(=O)c2cccnc2)cc(Br)c1O | . | . | 44 | . | .
SMILES | Mtb FBA inh | Vc quorum ag | GDH-TPI counter | PrPC TRFRET | SARS 3CLpro inh
CC(=O)Nc1ccc(-c2ccnc3c2CC(C(=O)NCC2CCOCC2)O3)cc1 (stereo not drawn) | . | . | . | . | /
COc1cccc(S(=O)(=O)Nc2ccc(C(O)(C(F)(F)F)C(F)(F)F)cc2)c1 | . | . | . | . | /
Cc1cccc2sc(NC(=O)c3ccc(NS(=O)(=O)c4cccs4)cc3)nc12 | . | . | 32 | . | .
Cc1cc(/C=C(\C#N)C(=O)NCc2ccco2)c(C)n1-c1cccnc1 | . | . | 31.0 | . | .
C=CCC[C@H](Cc1ccc(F)cc1)C(=O)OC[C@H](C)NC(=O)[C@@H](CC=C)CC(=O)N[C@H](CO)Cc1ccccc1 | . | . | . | . | /
Cc1ccc(C)c(NS(=O)(=O)c2ccc3oc(=O)ccc3c2)c1 | . | . | . | . | .
O=C(c1ccco1)N(Cc1ccc([N+](=O)[O-])cc1)c1ccc(Br)cc1 | . | . | . | . | 13
O=C(N/N=C/C(Cl)=C/c1ccccc1)c1ccccc1F | . | . | . | . | .
O=C(/C=C/Nc1cccc(C(F)(F)F)c1)c1ccc(Oc2ncccn2)cc1 | . | . | 32.5 | . | .
COc1ccccc1/C=C/C(=O)Nc1cccnc1 | . | . | 34.8 | . | .
COc1ccccc1CNC1CCC12CCC(c1ccccc1)CC2 (stereo not drawn) | / | / | / | . | /
Cc1ccsc1/C=C(\C#N)C(=O)NCc1ccco1 | . | . | 32.2 | . | .
Cc1ccc(-c2nc(S(=O)(=O)c3ccc(C)cc3)c(N(C)C)o2)cc1 | . | . | . | . | .
O=C(NCc1ccco1)/C(=C/C=C\c1ccccc1)NC(=O)c1ccc(Br)o1 | . | . | 35.1 | . | .
O=C(N/N=C/c1ccc2c(c1)OCO2)c1cc2ccccc2o1 | . | . | . | . | .
COc1ccc2c3c([nH]c2c1)[C@]1(NCC3)C(=O)N(C)c2ccc(Cl)cc21 | / | / | / | . | /
CCOC(=O)[C@]12Cc3c(cc(OC)c(OC)c3OC)[C@H]1N(C1CCCCC1)C(=O)c1ccccc12 | / | / | / | 32 | /

Assay outcomes as filed in PubChem.
